Results on 14 compounds are retold here after the supplement of paper PMC6522484.

± gives the standard deviation of the averaged measurements.

Test [1] concerns DLD1. As to the kind of experiment: cell viability (CellTiter-Glo) relative to plate median (fraction of plate median); higher = more viable cells. The note with it: 5 µM; treatment time 24 h; reporter: 7TFP. A digest of the protocol: (§1)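 Two independent replicates were averaged for each reported value. Library compounds were applied at a final 5 µM for 24 h to colorectal cancer cell lines stably expressing lentiviral TCF/Wnt firefly luciferase reporters. Firefly luciferase or CellTiterGlo luminescence from each well was normalised to the plate median.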
(In general: ATP-based viability assays read luminescence as a measure of living cells.)

Another test relates to HCT116. The test is described as above. The note with it: 5 µM; treatment time 24 h; reporter: TCF4/Wnt. A digest of the protocol:
as §1

The test system of test [2] is SW480. Described as above. The note with it: 5 µM; treatment time 24 h; reporter: 7TFP. The gist of the method:
as §1

The test system of test [3] is DLD1. Put plainly: TCF/Wnt firefly luciferase reporter signal relative to plate median (fraction of plate median); higher = higher Wnt reporter signal. The conditions noted are these: 5 µM; treatment time 24 h; reporter: 7TFP. The gist of the method:
as §1
On the technique in general: Reporter assays use an easily measured gene product as a stand-in for the process of interest.

For test [4], the system named is SW480. Described as above. The conditions noted are these: 5 µM; treatment time 24 h; reporter: 7TFP. A digest of the protocol:
as §1

Turning to `CO[C@H]1/C=C/O[C@@]2(C)Oc3c(C)c(O)c4c(O)c(c5c(nc6cc(C)ccn65)c4c3C2=O)NC(=O)/C(C)=C\C=C\[C@H](C)[C@H](O)[C@@H](C)[C@@H](O)[C@@H](C)[C@H](OC(C)=O)[C@@H]1C`, the results for the cell viability in the test on DLD1 [1], in the test on HCT116 and in the test with SW480 [2] were 1.05 ± 0.093, 1.1 ± 0.035 and 1.04 ± 0.042, respectively. The “TCF/Wnt firefly luciferase reporter signal” value in the test on DLD1 [3] was 1.05 ± 0.15; with SW480 [4], 1.11 ± 0.071.

Regarding `Cc1cc(=O)oc2cc(O)c(O)cc12`, the cell viability with DLD1 [1] is 0.951 ± 0.035; in the test on HCT116, 0.886 ± 0.071; in the test on SW480 [2] it was 0.98 ± 0.057. The “TCF/Wnt firefly luciferase reporter signal” value in the test with DLD1 [3] turned out to be 0.711 ± 0.25; in the test on SW480 [4] it was 1.085 ± 0.0071.

`Cc1ccc(N(CC2=NCCN2)c2cccc(O)c2)cc1`: the figures for the cell viability with DLD1 [1], in the test with HCT116 and with SW480 [2] were 1.01 ± 0.042, 0.992 ± 0.2 and 1.02 ± 0.014, respectively. Moreover, the “TCF/Wnt firefly luciferase reporter signal” value in the test with DLD1 [3] came out at 0.92 ± 0.039; with SW480 [4] it was 0.94 ± 0.044.

For `COC(=O)C(N)CS` (stereo not given), the cell viability in the test with DLD1 [1] was found to be 0.972 ± 0.054; in the test on HCT116, 0.965 ± 0.092; with SW480 [2] it was 1 ± 0.036. The “TCF/Wnt firefly luciferase reporter signal” value in the test with DLD1 [3] was 0.836 ± 0.039; with SW480 [4], 0.91 ± 0.03.

For `CCn1cc(C(=O)O)c(=O)c2cc(F)c(N3CCNCC3)cc21`, the cell viability with DLD1 [1] is 0.944 ± 0.061; in the test with HCT116, 0.98 ± 0.18; with SW480 [2], 0.926 ± 0.0014. Also, the “TCF/Wnt firefly luciferase reporter signal” value in the test on DLD1 [3] was 1.19 ± 0.042; in the test on SW480 [4], 1.07 ± 0.071.

On to `CCCNCC(O)COc1ccccc1C(=O)CCc1ccccc1` (stereo not given), for which the results for the cell viability in the test with DLD1 [1], with HCT116 and with SW480 [2] were 0.96 ± 0.085, 1.07 ± 0.22 and 0.927 ± 0.033, respectively. The “TCF/Wnt firefly luciferase reporter signal” value in the test with DLD1 [3] was found to be 1.06 ± 0.091; with SW480 [4], 0.883 ± 0.12.

As to `Cn1c(=O)[nH]c2ncn(C)c2c1=O`, the cell viability in the test with DLD1 [1] is 0.987 ± 0.13; in the test with HCT116, 1.04 ± 0.021; in the test with SW480 [2], 1.02. For the same compound, the “TCF/Wnt firefly luciferase reporter signal” value with DLD1 [3] worked out at 1.05 ± 0.13; with SW480 [4] it was 1.02 ± 0.072.

As to `C[C@H](CCC(=O)O)[C@H]1CC[C@H]2[C@@H]3[C@@H](O)C[C@@H]4C[C@H](O)CC[C@]4(C)[C@H]3CC[C@]12C`, the cell viability in the test with DLD1 [1] was 0.966 ± 0.029; in the test on HCT116, 1.01 ± 0.025; with SW480 [2], 0.958 ± 0.028. Further, the “TCF/Wnt firefly luciferase reporter signal” value was determined as 0.89 ± 0.061 in the test on DLD1 [3] and 1.02 ± 0.09 in the test with SW480 [4].

`CC(=O)NCCCCCC(=O)O`: the values for the cell viability with DLD1 [1], with HCT116 and in the test with SW480 [2] were 0.987 ± 0.047, 1.01 ± 0.027 and 1.035 ± 0.0071, respectively. Moreover, the “TCF/Wnt firefly luciferase reporter signal” value in the test on DLD1 [3] worked out at 1.01 ± 0.068; with SW480 [4], 1.04 ± 0.07.

On to `N[C@H]1C(O)O[C@H](CO)[C@@H](O)[C@@H]1O` (stereo not given in full), for which the figures for the cell viability in the test on DLD1 [1], in the test on HCT116 and in the test on SW480 [2] were 0.973 ± 0.037, 0.993 ± 0.024 and 0.99 ± 0.013, respectively. The “TCF/Wnt firefly luciferase reporter signal” value in the test with DLD1 [3] came out at 1.12; in the test on SW480 [4] it was 1.06 ± 0.021.

Consider `CC(C(=O)O)c1ccc(-c2ccccc2)c(F)c1` (stereo not given), for which the cell viability with DLD1 [1] worked out at 1.09 ± 0.11; in the test with HCT116 it was 1.11 ± 0.078; in the test with SW480 [2] it was 1.04. The “TCF/Wnt firefly luciferase reporter signal” value in the test on DLD1 [3] was determined as 1.07 ± 0.014; in the test on SW480 [4], 1.02 ± 0.035.

Take `CC(=O)Oc1c(C)c(C)c2c(c1C)CCC(C)(CCCC(C)CCCC(C)CCCC(C)C)O2` (stereo not drawn) [alpha-TOCHOPHERYL ACETATE]: the cell viability in the test with DLD1 [1] came out at 1.06 ± 0.085; in the test on HCT116, 1.02 ± 0.092; with SW480 [2], 1.06 ± 0.014. Further, the “TCF/Wnt firefly luciferase reporter signal” value was determined as 1.12 ± 0.18 with DLD1 [3] and 1.09 ± 0.057 with SW480 [4].

On to `CC1(C)CC[C@]2(C(=O)O)CC[C@]3(C)C(=CC[C@@H]4[C@@]5(C)CC[C@H](O)[C@@](C)(CO)[C@@H]5CC[C@]43C)[C@@H]2C1`, for which the cell viability in the test on DLD1 [1] turned out to be 0.995 ± 0.16; with HCT116, 1.025 ± 0.0071; with SW480 [2], 1.01 ± 0.04. The figures for the “TCF/Wnt firefly luciferase reporter signal” value in the test on DLD1 [3] and in the test on SW480 [4] were 0.99 ± 0.042 and 0.975 ± 0.078, respectively.

In the case of `CCCCCCCCCCCCCCC(C(=O)O)C(O)(CC(=O)OC)C(=O)O` (stereo not given), the values for the cell viability in the test with DLD1 [1], in the test on HCT116 and with SW480 [2] were 0.955 ± 0.05, 0.878 ± 0.017 and 0.9505 ± 0.0064, respectively. In addition, the “TCF/Wnt firefly luciferase reporter signal” value in the test with DLD1 [3] came out at 0.979 ± 0.086; in the test with SW480 [4], 0.947 ± 0.028.
